# Compounds with a hit are over-represented: about 4.6% of the library has one in this group of screens.
# Tau fibril FP: blocks human tau fibril formation measured by polarization | P10636 | K18 P301L tau heparin fibrillization, Alexa594 FP, 6 h | Potency, µM (series often up to 57.7 µM), for the others: at the top dose activity, negative = inhibition, actives largely listed as inhibitors | 0.39% of 280,000 active | AID 1468; also: potency is read from the fitted curve at half-maximal effect; nearly all actives have a fitted effect of over 55% in size
# Target sequence (P10636 561-689 P618L limits assumed): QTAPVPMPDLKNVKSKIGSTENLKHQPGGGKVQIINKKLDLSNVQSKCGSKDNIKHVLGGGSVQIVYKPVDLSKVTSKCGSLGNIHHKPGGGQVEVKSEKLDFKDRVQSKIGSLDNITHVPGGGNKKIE
#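 FP of Alexa 594-tau after heparin (20 uM) induction. Substrate: human K18 P301L, 15 uM unlabeled, 0.24 uM labeled. Buffer 100 mM sodium acetate pH 7. 6 hr, 37 C.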
# Tau fluor counter: counter-screen for tau fibril formation inhibitors. tau K18 P301L Alexa594 fluorescence, heparin fibrillization. Potency, µM (series often up to 57.7 µM), inactives show at the top dose activity change, negative = decrease. 0.93% of 280,000 active; also: potency is read from the fitted curve at half-maximal effect; nearly all actives have a fitted effect of over 55% in size
#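 Human K18 P301L tau (15 uM unlabeled plus 0.24 uM Alexa 594-labeled, final) in 100 mM sodium acetate pH 7 was mixed with compound and 20 uM heparin and incubated 6 hr at 37 C.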
# PNC inhibitor: inhibitors of perinucleolar compartment assembly | 3.1% of 140,000 active | activity change (PNC), negative = inhibition, % at 10 µM | AID 2417 | PC3M PTB-GFP, PNC prevalence imaging, 16 h; hits give low values;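 active = readout at or below -70, meaning at least 70% loss of cells showing the perinucleolar compartment, a nuclear body marking cancer cells; inconclusive = readout between -30 and a set limit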;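 also: plate controls were DMSO wells for no effect and camptothecin positive control wells for full effect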
#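 Compounds are pinned in duplicate onto adhered PC3M cells stably expressing GFP-tagged PTB and incubated 16 h at 37 C. Cells are then fixed, nuclei stained with Hoechst, and PNC-positive cells counted.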
# TexasRed fluor: Texas Red fluorescence interference in TRb-SRC2 counter-screen; TRb/SRC2 Texas Red total fluorescence interference; Potency, µM (highest dose often 106 µM), for inactives: at the top dose fluorescence change, negative = quenching; 0.29% of 280,000 active; active = well fitted curve in either direction with a large enough effect; inconclusive = small, poorly fitted or top-dose-only effect; also: potency is read from the fitted curve at half-maximal effect
#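 Flags fluorescent or light-absorbing compounds by total fluorescence, S + 2P, at 555 nm excitation and 632 nm emission. Mixture: 20 nM Texas Red SRC2 peptide, 0.6 uM human TRb LBD, 1 uM T3, 5% DMSO; compound exposure 5 h at ambient temperature.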
# TRb SRC2 PPI: inhibitors of human thyroid hormone receptor beta-SRC2 interaction | AID 1469 | 0.065% of 280,000 active | TRbeta-SRC2 peptide binding, fluorescence polarization; receptor liganded with 1 µM T3 | Potency, µM (highest dose often 106 µM), for the others: top-dose activity change, negative = inhibition, most hits filed as inhibitors | P10828;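 also: potency is read from the fitted curve at half-maximal effect; plate controls were bound peptide for no effect and peptide without receptor for full effect; nearly all actives have a fitted effect of over 50% in size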
# Target sequence (P10828 whole entry, looked up): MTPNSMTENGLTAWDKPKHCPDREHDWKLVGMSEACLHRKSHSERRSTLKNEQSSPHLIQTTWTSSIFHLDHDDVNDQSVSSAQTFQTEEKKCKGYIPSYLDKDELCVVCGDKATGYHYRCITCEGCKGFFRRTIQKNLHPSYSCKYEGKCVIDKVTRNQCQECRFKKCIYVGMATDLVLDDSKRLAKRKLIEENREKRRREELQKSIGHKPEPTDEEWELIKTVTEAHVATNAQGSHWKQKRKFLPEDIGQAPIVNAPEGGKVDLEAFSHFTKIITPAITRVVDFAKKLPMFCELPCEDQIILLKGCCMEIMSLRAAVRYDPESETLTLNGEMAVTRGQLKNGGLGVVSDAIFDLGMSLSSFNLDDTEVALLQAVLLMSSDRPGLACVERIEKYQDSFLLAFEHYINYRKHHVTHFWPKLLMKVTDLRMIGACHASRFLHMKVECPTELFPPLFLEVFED
#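 Polarization signal, normalized between peptide-alone and full complex controls, measured compound effects on T3-liganded human TRb LBD (0.6 uM) binding 20 nM Texas Red SRC2 peptide after 5 hr.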
# Tau fibril ThT: blocks human tau fibril formation measured by thioflavin T; P10636; recombinant tau K18 P301L, heparin-induced fibrillization, ThT fluorescence; Potency, µM (series often up to 57.4 µM), for the others: top-dose activity, negative = inhibition, usual class: inhibitors; 2.1% of 270,000 active; AID 1460; also: potency is read from the fitted curve at half-maximal effect; nearly all actives have a fitted effect of over 55% in size
#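 Fibril formation assay: tau K18 P301L at 15 uM with trace Alexa 594 label, heparin inducer 20 uM, pH 7 sodium acetate buffer, 37 C for 6 hr; endpoint ThT signal.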
# Numbers without * were called inactive; ? = inconclusive; / = not tested or not shown; [ ] = dose if it differs, or a comment. Unless noted, calls follow the shape of the dose curve; as a rule, active = well fitted curve in the direction sought with a large enough effect; inconclusive = small, poorly fitted or top-dose-only effect, or another doubt; inactive = no such curve, though single readings can be large; an effect the other way counts as inactive or inconclusive. Unless noted, % is scaled to controls: 0 for no effect and ±100 for the full control effect.
SMILES,Tau fibril FP,Tau fluor counter,PNC inhibitor,TexasRed fluor,TRb SRC2 PPI,Tau fibril ThT
CCCC[C@H]1C[C@@H]1[C@@H]1N(P(=O)(c2ccccc2)c2ccccc2)[C@](CO)(c2ccccc2)CC12CC2,-5.4%,-17.6%,/,-4.4%,-3.0%,?
CCC1CCCCN1CCCNC(=O)c1sc2nc(C)cc(C)c2c1-n1cccc1 (stereo not given),-0.3%,-5.9%,/,-2.2%,-0.5%,?
COc1ccc(C(=O)c2ccc(O)cc2)c(O)c1O,?,?,/,-5.8%,-6.0%,?
O=C(/C=C/c1ccc2c(c1)OCO2)c1ccccn1,-8.8%,-29.2%,/,2.2%,1.2%,14.1µM*
COc1ccc(NC(=O)N2c3ccccc3C(C)=CC2(C)C)cc1,6.1%,-9.5%,/,0.3%,-0.4%,?
Cc1ccc(N2C(=O)[C@@H]3C(C(=O)CN4C(=O)c5ccccc5C4=O)=NN[C@@H]3C2=O)c(C)c1,-2.4%,-9.4%,/,-4.7%,-0.4%,-6.9%
CC(NCc1ccc(-c2ccccc2)cc1)C(O)c1ccccc1 (stereo not given),-3.7%,-12.6%,-118.2*,-0.5%,2.6%,-12.1%
COc1ccc(Cn2c(-c3ccc(OC)cc3)nc3ccccc32)cc1,-4.3%,-7.7%,-100.0*,-3.3%,0.4%,-13.3%
Cc1nn(C)c(=O)n1-c1ccccc1,3.9%,0.1%,/,-0.4%,0.9%,-1.5%
Cc1cc(C)cc(NC(=O)Nc2ccc(-n3ccc(C(F)(F)F)n3)cc2)c1,17.8µM*,?,/,-6.7%,-0.1%,3.1%
O=C1CN(Cc2nc3cc(Cl)ccc3c(=O)[nH]2)CCN1,-2.6%,5.5%,/,-1.1%,4.3%,2.4%
Cc1cc(C)c2nc(C)cc(Nc3ccc(C(=O)NCCO)cc3)c2c1,0.9%,-8.9%,/,-0.4%,7.1%,-9.7%
CC(OC(=O)c1c2c(nc3ccccc13)/C(=C\c1ccc3c(c1)OCO3)CCC2)C(=O)Nc1ccc(S(N)(=O)=O)cc1 (stereo not given),-7.3%,?,16.0,-1.6%,7.7%,?
Cc1cc2ncc(-c3ccc(Cl)cc3)c(N)n2n1,-2.1%,3.4%,-108.4*,0.4%,-27.0%,1.0%
COc1ccc2[nH]c(C)c(CCN(Cc3cccs3)C(=S)Nc3ccc(F)cc3)c2c1,-1.8%,7.94µM*[quencher],-27.0,-0.3%,-14.1%,?
CCOc1ccc(S(=O)(=O)N2c3ccccc3CC2C)cc1 (stereo not given),-7.2%,-26.5%,-103.0*,-2.1%,4.4%,-10.5%
O=C(c1ccccc1)c1cc([N+](=O)[O-])ccc1N1CCOCC1,6.9%,-5.0%,-112.5*,0.2%,12.0%,-8.0%
N#CC1CC(c2ccc([N+](=O)[O-])cc2)=NN1c1ccc([N+](=O)[O-])cc1 (stereo not given),12.6%,?,/,1.2%,0.6%,3.16µM*
Oc1ccc(NC(=S)Nc2ccc(O)cc2)cc1,?,?,/,-3.7%,?,10µM*
Cc1nc2ccccc2c(=O)n1/N=C/c1ccc([N+](=O)[O-])o1,?,?,/,-4.3%,-5.9%,28.2µM*
Cc1ccccc1N1CCN(C(=S)c2ccc([N+](=O)[O-])cc2)CC1,8.4%,-20.9%,?,-1.8%,-3.9%,-10.0%
Cc1onc(-c2ccccc2)c1C(=O)NC(=S)Nc1sc2c(c1C#N)CCCC2,?,-28.5%,24.2,-0.9%,-1.2%,28.2µM*
Cc1onc(-c2ccccc2)c1C(=O)NC(=S)NNC(=O)c1ccccc1O,?,-9.8%,-95.0*,-3.6%,-3.5%,-9.3%
Cc1cccc(Oc2nc3c(c(=O)n(C)c(=O)n3C)n2C)c1C,5.8%,-7.2%,/,-3.8%,-1.3%,-1.8%
CCCN1CCCc2cc(CN)ccc21,-16.8%,?,-20.1,9.1%,-9.0%,25.1µM*
SMILES,Tau fibril FP,Tau fluor counter,PNC inhibitor,TexasRed fluor,TRb SRC2 PPI,Tau fibril ThT
O=C(Nc1ccc2nc(SCc3ccccc3)sc2c1)c1ccccc1F,?,?,/,4.2%,6.9%,-10.2%
C/C(=C\C1CCCCC1)C(NC(=O)c1ccc(C(F)(F)F)cc1)c1ccc(-c2ccccc2)cc1 (stereo not given),-7.4%,-0.1%,/,-1.6%,-3.7%,-2.1%
Cc1ccc(-n2ncc3c2ncn2c(-c4ccncc4)nnc32)cc1,5.0%,3.0%,-91.2*,5.1%,-10.5%,?
Nc1cc(-c2ccccc2)ccc1O,4.5%,-20.7%,17.5,0.3%,-18.3%,?
COc1ccc(NC(=O)CS(=O)CC(=O)NCC2OCCc3ccccc32)cc1 (stereo not given),-13.9%,-11.8%,/,-0.8%,8.8%,-2.5%
CC(=O)c1cccc(NC(=O)Nc2cc3c(cc2N2CCCC2)n(C)c(=O)n3C)c1,2.0%,?,/,-1.8%,-7.1%,?
OC1CCN(c2ncnc3nc[nH]c23)CC1,7.3%,2.3%,64.7,-1.8%,-2.6%,0.1%
CCCC1(C(=O)O)NC(c2ccccc2O)C2C(=O)N(Cc3ccccc3)C(=O)C21 (stereo not given),-21.8%,-13.1%,-110.3*,2.7%,-13.8%,-13.2%
Cc1ccc(NS(=O)(=O)c2ccc3c(c2)NC(=O)CCS3)cc1F,-2.9%,-12.7%,/,0.2%,1.8%,10.3%
O=C1C(NS(=O)(=O)c2cccs2)=C(N2CCOCC2)C(=O)c2ccccc21,?,?,/,-2.5%,-2.8%,15.8µM*
CCCn1c2c(c(O)c(C(=O)NCCCN(CC)CC)c1=O)CCCC2,1.1%,2.2%,-100.0*,-0.2%,-1.3%,-0.1%
Cc1ccc(C(=O)NC2(C(F)(F)F)N=C(c3ccccc3)N(C3CCCCC3)C2=O)cc1 (stereo not given),-11.4%,-16.4%,/,-13.2%,0.8%,-3.7%
O=C(N/N=C/c1ccc(OCc2ccc(F)cc2)cc1)c1ccccc1,-4.1%,-5.7%,/,-7.0%,-4.2%,-15.2%
CN(C)c1ccc(/C=N/N2CCN(c3ccccn3)CC2)cc1,5.3%,-27.1%,/,-3.9%,-7.4%,1.78µM*
CN(C)c1ccc(NC(=S)c2ccccn2)cc1,4.3%,?,38.2,0.3%,-3.9%,3.55µM*
CSc1nnc2c3ccccc3n(Cc3ccccc3)c2n1,-3.9%,-5.4%,?,-0.5%,4.3%,-4.0%
Cc1[nH]c2ccccc2c1/C=N/n1cnnc1,1.5%,3.1%,-28.4,-4.3%,-9.9%,-0.8%
CCN(CC)S(=O)(=O)c1ccc(C(=O)NCc2cccs2)cc1,0.1%,-2.9%,?,-0.8%,-11.1%,-0.9%

# Assay outcomes (PubChem BioAssay)
